Compounds without any hit were thinned out: in the full panel of roughly 83,000, 20% have a hit.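 Percent growth is the endpoint: 0 to 100 indicates growth inhibition (40 means 60% inhibition), 0 means no net growth, and negative values indicate cell death.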 Active and inactive are the calls of the source. How the source made its calls: active means growth percent below 10; inactive means the rest.
Columns and labels:
Test in all cases: NCI-60 one-dose screen, 48 h (100 = growth as untreated, 0 = no growth, -100 = all killed)
Conditions in all cases: 10 µM
[1] = tested on: HT29 colon
[2] = tested on: SNB-75 CNS
[3] = tested on: SNB-19 CNS
[4] = tested on: U251 CNS
[5] = tested on: PC-3 prostate
[6] = tested on: SK-MEL-5 melanoma
[7] = tested on: UACC-62 melanoma
[8] = tested on: LOX IMVI melanoma
[9] = tested on: SK-MEL-28 melanoma
[10] = tested on: SK-MEL-2 melanoma

Measured: growth

O=C1NC(=O)c2ncccc21
inactive: [1] 108% | [2] 98% | [3] 107% | [4] 106% | [5] 107% | [6] 95.1% | [7] 112% | [8] 101% | [9] 110%

CCOC(=O)CCC(NC(=O)c1ccc(N)cc1)C(=O)OCC (centres undefined)
inactive: [1] 99.4% | [2] 113% | [3] 109% | [4] 105% | [5] 89.8% | [6] 105% | [7] 103% | [8] 100% | [9] 105%

COc1ccc(-c2nn(-c3cccc(NC(=O)c4ccc(N5CCOCC5)c(C(F)(F)F)c4)c3)cc2-c2ccncc2)cc1Cl
inactive: [1] 11.2% | [2] 47% | [3] 81.4% | [4] 23.6% | [5] 42.7% | [6] 68.2% | [7] 74.3% | [8] 74.2% | [9] 72.3%

COc1cc2c(cc1OC)N(CCO)C1=C(C(=O)OC1)C2c1ccc(Cl)c(Cl)c1 (centres undefined)
inactive: [1] 94% | [2] 106% | [3] 98.3% | [4] 96.8% | [5] 99.2% | [6] 99.5% | [7] 101% | [8] 95.9% | [9] 120%

CCCCCCN1CCN(Cc2ccc(N(CC)CC)cc2)C(=O)C1=O
active: [1] 2.25%
inactive: [2] 14% | [3] 74.4% | [4] 17.1% | [5] 13.5% | [6] 21.4% | [7] 45% | [8] 45.2% | [9] 49.9%

CN(C)Cc1cn(-c2ncc(-c3ccc(C(F)(F)F)cc3)c(NC3CCCCCC3)n2)nn1
inactive: [1] 31% | [2] 72.9% | [3] 92.1% | [4] 73.3% | [5] 77.5% | [6] 80.6% | [7] 97.6% | [8] 95.7% | [9] 97.4%

CCc1ccc2c(c1)N(CCO)C1=C(C(=O)OC1)C2c1cc(OC)c(OC)c(OC)c1 (centres undefined)
active: [1] -24.2% | [6] -14.5%
inactive: [2] 49.3% | [3] 21.7% | [4] 10.9% | [5] 26.9% | [7] 16.2% | [8] 25% | [9] 64.5%

COc1ccc(Oc2nc(NC3CCCC3)nc(Sc3ccc(OC)cc3)n2)cc1
inactive: [1] 43.7% | [2] 75.3% | [3] 90.9% | [4] 44.4% | [5] 43% | [6] 45.7% | [7] 71.1% | [8] 72.6% | [9] 86%

COc1ccc(/C=C/C(C)=N/OCC(=O)O)cc1
inactive: [1] 105% | [2] 100% | [3] 103% | [4] 95.2% | [5] 94.4% | [6] 101% | [7] 113% | [8] 96.9% | [9] 114%

O=C(Nc1cccc(-n2cc(-c3ccncc3)c(-c3ccc(O)c(Cl)c3)n2)c1)c1ccc(N2CCOCC2)c(C(F)(F)F)c1
inactive: [1] 12.4% | [2] 33.5% | [3] 67.9% | [5] 24.4% | [6] 40.9% | [7] 43.3% | [8] 21.1% | [9] 49.7%
active: [4] -13%

COc1ccc(-c2nn(-c3cccc(NC(=O)c4cccc(C(F)(F)F)c4)c3)cc2-c2ccncc2)cc1Cl
inactive: [3] 79.6% | [5] 14% | [6] 23.7% | [7] 38.2% | [8] 28.6% | [9] 40.6%
active: [1] 8.18% | [2] 6.59% | [4] -3.25%

C/C(N)=C(\C#N)C(=O)c1ccccc1
inactive: [1] 105% | [2] 93.1% | [3] 107% | [4] 98.2% | [5] 98.2% | [6] 99.5% | [7] 109% | [8] 99.8% | [9] 108%

O=S(=O)(NCCCNc1nccc(-c2c(-c3ccc(F)cc3)nc3sccn23)n1)c1ccc(F)cc1
active: [1] 3.28%
inactive: [2] 40.7% | [3] 93.2% | [4] 35.9% | [5] 32.3% | [6] 31.6% | [7] 18.5% | [8] 28.3% | [9] 67.3%

CC(=O)OCc1cc(-c2nc3ccccc3[nH]c2=O)nn1-c1ccc(Cl)cc1
inactive: [1] 104% | [2] 98.6% | [3] 89.4% | [4] 100% | [5] 99% | [6] 97.8% | [7] 89.3% | [8] 102% | [9] 107% | [10] 100%

CCc1ccc2c(c1)N(CCO)C1=C(C(=O)OC1)C2c1ccccc1 (centres undefined)
inactive: [1] 86.3% | [2] 88% | [3] 104% | [4] 45.4% | [5] 93.5% | [6] 87.3% | [7] 70.6% | [8] 94.5% | [9] 90.9%

CC(C)=CCc1ccc(O)c(=O)cc1C(C)C
inactive: [1] 28.5% | [2] 12.7% | [3] 41% | [4] 15.5% | [5] 43.7% | [7] 14.3% | [8] 22% | [9] 34.5% | [10] 17.2%
active: [6] -17.2%

Cc1cccc(NC2=C(C#N)C(=O)NC3(CCCC3)S2)c1
inactive: [1] 103% | [2] 90.7% | [3] 94.2% | [4] 97.4% | [5] 105% | [6] 95.7% | [7] 98.7% | [8] 96.5% | [9] 105% | [10] 98.2%

Nc1nc(N=Nc2ccc(O)cc2)cc(=O)[nH]1
inactive: [1] 123% | [2] 119% | [3] 99.5% | [4] 93.6% | [5] 104% | [6] 96.6% | [7] 101% | [8] 93.7% | [9] 106% | [10] 144%

COc1ccc(-n2c(SCc3cc(OC)c(OC)c(OC)c3)nc3ccc(C)cc3c2=O)cc1
inactive: [1] 21.9% | [2] 44.4% | [3] 83.7% | [4] 69.1% | [5] 75% | [6] 54.9% | [7] 56.7% | [8] 63% | [9] 74% | [10] 64.8%

O=C(Nc1cccc(-n2cc(-c3ccncc3)c(-c3ccc(O)c(Cl)c3)n2)c1)c1cc(C(F)(F)F)cc(C(F)(F)F)c1
inactive: [1] 48.2% | [2] 59.4% | [3] 88.4% | [4] 33.1% | [5] 24.2% | [6] 56.4% | [7] 72.4% | [8] 37.1% | [9] 70.8%

Cc1ccc(S(=O)(=O)OCCN(CCOS(=O)(=O)c2ccc(C)cc2)c2c[nH]c(=O)[nH]c2=O)cc1
inactive: [1] 99.7% | [2] 92.2% | [3] 100% | [4] 95% | [5] 94.6% | [6] 101% | [7] 100% | [8] 104% | [9] 102%

CCCCCCCCCCCCCCCC(=O)OC1[C@@H](OC(=O)CCCCCCCCCCCCCCC)[C@@H](C(=O)N[C@@H](CCCCN)C(=O)OC)O[C@H]1n1cnc2c(=O)[nH]c(NC(=O)C(C)C)nc21 (some centres undefined)
inactive: [1] 98.2% | [2] 94.1% | [3] 93.5% | [4] 90.2% | [5] 103% | [6] 101% | [7] 111% | [8] 93.5% | [9] 113%

O=C(/C=C/c1cc2ccccc2[nH]c1=O)c1ccc2c(c1)OCO2
inactive: [1] 85.3% | [2] 86.7% | [3] 88.4% | [4] 86.4% | [5] 77.5% | [6] 96% | [7] 90.5% | [8] 76.4% | [9] 98.6%

CCN(CC)CCSCCN(CC)CC
inactive: [1] 104% | [2] 96.3% | [3] 106% | [4] 91.7% | [5] 96.5% | [6] 99.6% | [7] 102% | [8] 99% | [9] 103%

O=C(NC(Cc1ccc(O)cc1)C(=O)N=Nc1c(O)[nH]c2ccccc12)c1ccccc1 (centres undefined)
inactive: [1] 101% | [2] 96.2% | [3] 96.9% | [4] 97.7% | [5] 98.5% | [6] 92.4% | [7] 88.1% | [8] 89.1% | [9] 109%

CSc1cc(SC)ncn1
inactive: [1] 97.3% | [2] 94.2% | [3] 91% | [4] 108% | [5] 91% | [6] 104% | [7] 93.7% | [8] 105% | [9] 102% | [10] 100%

COc1ccc2c(c1)O/C(=C\c1ccc([N+](=O)[O-])o1)C2=O
active: [1] -33.1% | [4] 9.08% | [5] -2.47% | [7] -37.6% | [8] -64.7% | [10] -39.4%
inactive: [2] 58.7% | [3] 59.7% | [6] 13% | [9] 41.9%

N#Cc1ncc(-c2cc(F)c(F)c(F)c2)c(NC2CCCCCC2)n1
inactive: [1] 97.6% | [2] 65.1% | [3] 90.9% | [4] 50.2% | [5] 77.1% | [6] 93% | [7] 84.8% | [8] 84.9% | [9] 94.1% | [10] 96.2%

O=C(N/N=C/c1cc2ccccc2c2ccccc12)c1cc(O)c(O)c(O)c1
inactive: [1] 94.8% | [2] 56.4% | [3] 50.6% | [4] 20.3% | [5] 52.3% | [6] 52.9% | [7] 41.5% | [8] 47.2% | [9] 55.6%
